PubChem BioAssay
Values joined by “and” are separate entries in the source; they are usually repeats but may differ in a detail not shown here. Equal values may be shown once. Inconclusive results are not listed. Active and inactive are the calls of the source. Unless noted, no rule for the calls is given here.

Columns and labels:
[1] = tested on: Neuropilin-2 / VEGF-C interaction (human); assay: small molecules blocking Neuropilin-2/VEGF-C interaction – biochemical, microplate binding format, z-score (AID 743281); settings: microplate NRP2/VEGF-C binding assay; stronger effect = lower value
[2] = tested on: Aerobactin synthetase IucA (Klebsiella pneumoniae); assay: inhibition of K. pneumoniae IucA enzyme – biochemical, Tocris library, absorbance (AID 1345561); settings: purified IucA enzyme assay, absorbance (OD) read-out; stronger effect = lower value;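 tested at 8 µM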;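 also: 100% = enzyme without compound and 0% = no enzyme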
[3] = galactose survival enhancers in mitochondrial complex I cybrids – cell-based, galactose medium, ATP luminescence, primary screen (AID 1645843;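 active = z-score of at least 1.8 in each of two replicates, scored against plate mean and spread of sample wells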;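 also: positive z means more ATP and so rescue of galactose-driven cybrid death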); settings: complex I mutant cybrid cells, 72 h, stronger effect = higher value
[4] = compounds altering circadian rhythm period length – cell-based, LOPAC library, luminescence reporter (AID 2774); settings: circadian reporter cells, at 7 µM, actives lie on both sides;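 also: values are relative to mean of DMSO wells on each plate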
[5] = tested on: Hepatitis C virus NS3 helicase; assay: blockers of NS3h binding to ssDNA – biochemical, fluorescence polarization, LOPAC1280 library, primary screen (AID 687035; in the data active = inhibition above about 37%); settings: Purified HCV NS3 helicase, Cy5-dT15 ssDNA binding fluorescence polarization; stronger effect = higher value; concentration not given here
[6] = compounds altering Cy5-DNA-NS3h complex signal – biochemical, LOPAC1280, artefact control for HCV NS3 helicase inhibitor project (AID 687037); settings: Cy5-DNA-NS3h complex fluorescence interference counterscreen
[7] = blockers of cellular phospholipid synthesis – cell-based, LOPAC library, screen 4, primary screen (AID 1347384); settings: animal cells, phospholipid biosynthesis inhibition screen; at 10 µM
[8] = viability loss in pontine glioma line – cell-based, SU-DIPG-XIII, MIPE4.0, CellTiter-Glo, qHTS, dose response (AID 1347061; cut-off not given, nearly all actives have AC50 up to about 37 µM;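 also: cells exposed to compound for 48 hours before readout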); settings: CellTiter-Glo ATP luminescence
[9] = viability loss in pontine glioma line – cell-based, SU-DIPG-IV, MIPE4.0, CellTiter-Glo, qHTS, dose response (AID 1347063; cut-off not given, nearly all actives have AC50 up to about 30 µM;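 also: compound exposure lasted 48 hours before the viability readout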); settings: CellTiter-Glo ATP luminescence
[10] = viability loss in pontine glioma line – cell-based, SU-DIPG-XXV, MIPE5.0, CellTiter-Glo, qHTS, dose response (AID 1347065; cut-off not given, nearly all actives have AC50 up to about 26 µM;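 also: cells exposed to compound for 48 hours before ATP readout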); settings: CellTiter-Glo ATP luminescence
[11] = growth inhibition of DIPG cells – cell-based, MIPE4.0 library, CellTiter-Glo luminescence, qHTS (AID 1347066; cut-off not given, nearly all actives have AC50 up to about 30 µM;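 also: cells exposed to compound for 48 hours before readout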); settings: SU-DIPG-VI viability, CellTiter-Glo ATP luminescence
[12] = JHH-DIPG-1 glioma cell viability, MIPE5.0 library, CellTiter-Glo luminescence, qHTS (AID 1347067; cut-off not given, nearly all actives have AC50 up to about 26 µM;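 also: cells exposed to compound for 48 hours before readout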); settings: JHH-DIPG-1 glioma viability, CellTiter-Glo ATP luminescence
[13] = growth inhibition of DIPG cells – cell-based, MIPE5.0 library, qHTS (AID 1347068; cut-off not given, nearly all actives have IC50 up to about 30 µM); settings: SU-DIPG-XXV viability
[14] = biological target: NAD(+) hydrolase SARM1 (Homo sapiens) (UniProt Q6SZW1); assay: blocking NAD cleavage by SARM1 SAM-TIR – cell lysate, NAD-Glo luminescence (AID 1508614;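 active = compound whose remaining NAD level is above about 45 nM, limit read from the data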;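 also: higher remaining NAD means stronger inhibition of SARM1 NADase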); settings: SAM-TIR HEK293T lysate NADase, at 1 µM, stronger effect = higher value
Chain of NAD(+) hydrolase SARM1 (Homo sapiens) (Q6SZW1 whole entry, looked up): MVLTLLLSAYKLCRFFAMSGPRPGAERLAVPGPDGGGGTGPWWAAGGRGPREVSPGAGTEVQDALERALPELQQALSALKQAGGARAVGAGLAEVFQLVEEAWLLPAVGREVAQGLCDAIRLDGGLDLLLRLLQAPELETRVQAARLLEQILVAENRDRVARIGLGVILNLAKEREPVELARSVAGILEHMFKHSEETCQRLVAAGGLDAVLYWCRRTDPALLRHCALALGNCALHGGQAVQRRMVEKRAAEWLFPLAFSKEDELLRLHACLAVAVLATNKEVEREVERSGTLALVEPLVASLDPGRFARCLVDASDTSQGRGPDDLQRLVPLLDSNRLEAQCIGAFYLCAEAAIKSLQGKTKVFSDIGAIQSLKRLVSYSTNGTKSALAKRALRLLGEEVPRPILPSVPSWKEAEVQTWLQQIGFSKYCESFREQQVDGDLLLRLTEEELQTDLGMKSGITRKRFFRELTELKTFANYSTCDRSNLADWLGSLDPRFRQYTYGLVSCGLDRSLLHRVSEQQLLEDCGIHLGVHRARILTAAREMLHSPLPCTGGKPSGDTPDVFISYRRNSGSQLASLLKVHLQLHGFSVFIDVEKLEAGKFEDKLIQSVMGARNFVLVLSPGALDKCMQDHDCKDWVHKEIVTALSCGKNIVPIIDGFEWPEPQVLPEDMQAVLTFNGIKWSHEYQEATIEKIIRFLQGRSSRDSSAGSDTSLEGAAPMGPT

[15] = viability loss in pontine glioma line – cell-based, SU-DIPG-XVII, MIPE5.0, CellTiter-Glo, qHTS, dose response (AID 1347060; cut-off not given, nearly all actives have AC50 up to about 26 µM;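 as to AC50: cells exposed to compound for 48 hours before viability readout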); settings: CellTiter-Glo ATP luminescence
[16] = viability loss in pontine glioma line – cell-based, JHH-DIPG-1, MIPE4.0, CellTiter-Glo, qHTS, dose response (AID 1347062; cut-off not given, nearly all actives have AC50 up to about 27 µM); settings: JHH-DIPG-1 viability, CellTiter-Glo ATP luminescence
[17] = viability loss in pontine glioma line – cell-based, SU-DIPG-XIII, MIPE5.0, CellTiter-Glo, qHTS, dose response (AID 1347064; cut-off not given, nearly all actives have AC50 up to about 23 µM); settings: CellTiter-Glo ATP luminescence
[18] = compounds altering HSF1 focus formation in cells – imaging, Selleck Cancer Library (AID 1347162; in the data active = plate-normalised HSF1 focus index below about 0.46); settings: human cells, HSF1 nuclear foci imaging, at 10 µM; SSMD: measured here: HSF1 foci SSMD mean; cell count: measured here: cell number; plate-normalised HSF1 focus index: stronger effect = lower value
[19] = growth inhibition, single agents and combos, ICB984, cell-based, cisplatin or BGB combos, synergistic combos for chromothripsis tumors (AID 1671451); settings: ICB984 medulloblastoma cells, drug combinations, stronger effect = higher value;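 also: cells exposed for 96 hours before readout; 0% = vehicle DMSO and 100% = killing by high DMSO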

CCCCN1CCCC1CNC(=O)c1cc(C#N)c2ccccc2c1OC (stereo not given)
inactive: z-score [1] 1.01 | remaining activity [2] 113% | z-score [3] -0.605 and -0.3

CC(CCCCC(=O)Nc1ccc(C(F)(F)F)cc1)NCCc1cnc[nH]1 (stereo not given)
inactive: z-score [1] -0.258 | remaining activity [2] 92.5% | z-score [3] 0.675 and -0.77

NCC(O)c1ccc(O)c(O)c1 (stereo not given)
inactive: period change [4] 0.075 h | inhibition [5] -3% | fluorescence ratio (interference) [6] 0.9 | outcome [7] | z-score [3] -1.48 and -0.825

C[C@@H](c1ncncc1F)[C@](O)(Cn1cncn1)c1ccc(F)cc1F
inactive: z-score [1] 1.15 | outcome [8] | outcome [9] | outcome [10] | outcome [11] | outcome [12] | outcome [13] | outcome [7] | remaining NAD [14] 10 nM | z-score [3] 0.365

CC(C)C[C@H](NC(=O)[C@@H](O)[C@H](N)Cc1ccccc1)C(=O)O
active: AC50 [9] 18.7 µM | AC50 [11] 20.9 µM
2.45: SSMD [18]
7080: cell count [18]
inactive: period change [4] 0.15 h | inhibition [5] -4% | fluorescence ratio (interference) [6] 1 | z-score [1] 0.0206 | remaining activity [2] 117% | outcome [15] | outcome [16] | outcome [17] | outcome [12] | outcome [13] | plate-normalised HSF1 focus index [18] 1.13 | outcome [7] | z-score [3] 0.375 and 0.725

COc1nc(C)nc(Cl)c1NC1=NCCN1
inactive: period change [4] -0.08 h | inhibition [5] -4% | fluorescence ratio (interference) [6] 0.9 | z-score [1] -0.63 | remaining activity [2] 93.9% | outcome [8] | outcome [16] | outcome [9] | outcome [17] | outcome [10] | outcome [11] | outcome [13] | outcome [7] | z-score [3] 0.36 and 1.01 and 0.165
active: AC50 [15] 23.5 µM

CC(=O)NC[C@H]1CN(c2ccc(N3CCOCC3)c(F)c2)C(=O)O1
inactive: z-score [1] 0.877 | outcome [15] | outcome [8] | outcome [16] | outcome [9] | outcome [17] | outcome [10] | outcome [11] | outcome [12] | outcome [13] | outcome [7] | remaining NAD [14] 10 nM | z-score [3] 1.22 and -0.185

CSc1nc2cc(Oc3cccc(Cl)c3Cl)c(Cl)cc2[nH]1
inactive: z-score [1] 0.432 | z-score [3] -1.88

CC(C)(S)C(N)C(=O)O (stereo not given)
inactive: z-score [3] -0.255

CC(C)OC(=O)CCC/C=C\C[C@@H]1[C@@H](CC[C@@H](O)CCc2ccccc2)[C@H](O)C[C@@H]1O
inactive: z-score [1] -0.836 | z-score [3] 0.01

COc1cc(C[C@@H](CO)[C@H](CO)Cc2ccc(O)c(OC)c2)ccc1O
inactive: z-score [1] 0.125 | outcome [15] | outcome [17] | outcome [10] | outcome [12] | outcome [13]

CN(C)C1C(=O)C(C(N)=O)=C(O)C2(O)C(=O)C3=C(O)c4c(O)ccc(Cl)c4C(O)C3CC12 (stereo not given)
inactive: z-score [3] -1.45

CC1c2cccc(O)c2C(O)=C2C(=O)C3(O)C(O)=C(C(N)=O)C(=O)C(N(C)C)C3C(O)C21 (stereo not given)
inactive: outcome [12] | outcome [13] | z-score [3] -1.48

CCC(CO)NCCNC(CC)CO (stereo not given)
inactive: z-score [3] 0.45

CC(C)(C)NC(=O)[C@@H]1C[C@@H]2CCCC[C@@H]2CN1C[C@@H](O)[C@H](Cc1ccccc1)NC(=O)[C@H](CC(N)=O)NC(=O)c1ccc2ccccc2n1
inactive: z-score [1] 1.64

CC1(C)SC2C(NC(=O)Cc3ccccc3)C(=O)N2C1C(=O)O (stereo not given)
inactive: z-score [3] -0.1

O=C(O)C[C@H](O)C[C@H](O)/C=C/c1c(C2CC2)nc2ccccc2c1-c1ccc(F)cc1
inactive: outcome [1] | outcome [11] | outcome [13] | remaining NAD [14] 10 nM
active: AC50 [10] 9.34 µM | AC50 [12] 9.34 µM

O=C(NC(CO)C(O)c1ccc([N+](=O)[O-])cc1)C(Cl)Cl (stereo not given)
inactive: z-score [3] 0.48

CC(C)c1ccc2c(c1)c(SC(C)(C)C)c(CC(C)(C)C(=O)O)n2Cc1ccc(Cl)cc1
inactive: period change [4] 0.025 h | inhibition [5] 0% | fluorescence ratio (interference) [6] 0.9 | z-score [1] -2.97 | outcome [16] | outcome [13] | outcome [7] | z-score [3] -1.26 and -1.88
active: AC50 [15] 18.6 µM | AC50 [10] 18.6 µM | AC50 [12] 26.3 µM

CCCCC(=O)OC1(C(=O)CO)CCC2C3CCC4=CC(=O)CCC4(C)C3C(O)CC21C (stereo not given)
inactive: z-score [3] 0.245

O=c1ncc(F)c[nH]1
inactive: z-score [1] -0.183 | z-score [3] 0.75

NC(=O)c1ncn(C2OC(CO)C(O)C2O)n1 (stereo not given)
-2.81%: inhibition ([19]; measured here: 5 uM single agent, at 5 µM)
6.2%: inhibition ([19]; BGB IC40 combo, at 0.05 µM) | inhibition ([19]; cisplatin combo, at 0.05 µM)
3.66%: inhibition ([19]; BGB IC20 combo, at 0.005 µM)
-0.335%: inhibition ([19]; BGB IC40 combo, at 0.005 µM)
-6.29%: inhibition ([19]; cisplatin combo, at 0.5 µM)
-17.4%: inhibition ([19]; cisplatin combo, at 5 µM)
inactive: z-score [3] 1.69 | inhibition ([19]; at 0.5 µM) -10.2%

NC(Cc1cc(I)c(Oc2ccc(O)c(I)c2)c(I)c1)C(=O)O (stereo not given)
inactive: z-score [3] -1.5
